# Measurements reported in PubChem BioAssay AID1852 (Sanford-Burnham Center for Chemical Genomics, 2009).
# The whole screen tested about 2,500 compounds, of which about 1,100 (44%) were called active.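 Rule for the calls: active = inhibition above 50% at 4 µM in the single-point screen; inactive = inhibition of 50% or less.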 The set was probably picked from earlier hits. This is one part of the list.
# Assay: blockers of TNF-a NF-kB luciferase induction – cell-based, HEK293T NF-kB-Luc, luminescence, selectivity assay for NOD1/NOD2 signaling inhibitor project, primary screen (AID 1852)
# Details: TNF-a induced, 14 h, at 4 µM, stronger effect = higher value
row,SMILES,inhibition
1,O=C(NCc1cccnc1)/C(=C\c1ccc(-c2ccc(Cl)c(Cl)c2)o1)S(=O)(=O)c1ccccc1,109% (active)
2,Cc1nn(-c2cc(C(F)(F)F)ccc2Cl)c2nc(C(Cl)(Cl)Cl)[nH]c(=O)c12,71.3% (active)
3,COc1ccc(-c2cc(C)no2)cc1S(=O)(=O)N1CCN(c2ccc([N+](=O)[O-])cc2)CC1,44.5% (inactive)
4,Fc1ccc(NC(=S)NNc2ncc(C(F)(F)F)cc2Cl)c(F)c1,49.4% (inactive)
5,Nc1ncc(Br)cc1S(=O)(=O)Nc1cc(C(F)(F)F)cc(C(F)(F)F)c1,78% (active)
6,CCN(C(=O)c1cnc(N2CCN(c3ncccn3)CC2)c2ccccc12)c1cccc(Cl)c1,46.7% (inactive)
7,Cc1nn(-c2cccc(Cl)c2)c2nc(C(F)(F)F)[nH]c(=O)c12,58.8% (active)
8,O=C(Nc1nnc(-c2ccc3c(c2)OCCO3)o1)c1ccc(Cc2ccccc2)cc1,105% (active)
9,CCc1ccc(-c2cc(C)no2)cc1S(=O)(=O)NCCCN1CCN(c2ccccc2)CC1,28.3% (inactive)
10,COc1ccc(-c2cc(=O)oc3cc(O)ccc23)cc1,2.6% (inactive)
11,O=c1cc(-c2ccccc2)nc2cc(-c3ccc(Br)cc3)[nH]n12,38.7% (inactive)
12,O=C(CCl)N1N=C(c2ccco2)CC1c1ccco1 (centres undefined),58.9% (active)
13,Cc1ccc(CC(=O)Nc2ccncc2)cc1,38.6% (inactive)
14,O=S(=O)(NCC1CCCO1)c1ccc(-c2ccc(S(=O)(=O)NCC3CCCO3)cc2)cc1 (centres undefined),34.8% (inactive)
15,COc1ccc(-n2c(Cc3cccn3C)nnc2SCC(=O)Nc2cccc(Cl)c2)cc1,14.7% (inactive)
16,COc1ccc(C(=O)NC2CCCc3c2cnn3-c2ccccc2F)o1 (centres undefined),-21.5% (inactive)
17,Cc1nc2ccc(NS(=O)(=O)c3c(C)c(C)cc(C)c3C)cc2s1,61.8% (active)

row,SMILES,inhibition
1,Cn1ncc2c(N3CCN(c4ccc(Cl)c(Cl)c4)CC3)ncnc21,104% (active)
2,Cc1ccc(C(=O)O/N=C(\N)c2ccccn2)c(Cl)c1,-56.4% (inactive)
3,Cc1nc2ccccc2c2oc(C(=O)NCC3COc4ccccc4O3)cc12 (centres undefined),39.3% (inactive)
4,COc1cc(/C=N\NC(=O)c2ccc(-c3ccccc3)cc2)cc(Br)c1O,43% (inactive)
5,O=S(=O)(Nc1nc2ccccc2[nH]1)c1ccccc1,34.8% (inactive)
6,Cc1sc2nc(SCc3ccc(C(=O)O)cc3)n(Cc3ccco3)c(=O)c2c1C,74.6% (active)
7,COC(=O)C1CCCCN1C(=O)c1cc(COc2cccc3cnccc23)on1 (centres undefined),53.1% (active)
8,O=C(Oc1c(-c2ccccc2)c(=O)n2c3c(cccc13)CC2)c1ccc(Cl)cc1,90.1% (active)
9,CN(c1ccc(C(=O)Nc2ccccc2C(=O)N2CCOCC2)cc1)S(C)(=O)=O,16.2% (inactive)
10,Cc1oc2c(C)c3oc(=O)c(CCC(=O)O)c(C)c3cc2c1-c1ccccc1,47% (inactive)
11,O=S(=O)(Nc1cccc2cccnc12)c1ccccc1,-4% (inactive)
12,O=C(NNC(=O)c1ccccc1OCc1ccccc1)c1ccccc1O,77.9% (active)
13,Cc1cc(NC(=O)c2ccc(C)s2)n(-c2nc3ccccc3[nH]2)n1,31.1% (inactive)
14,O=[N+]([O-])c1ccc(O)c(/C=N/Nc2ccc(Cl)nn2)c1,70.3% (active)
15,O=C(CCl)Nc1cc(-c2ccccc2)nn1-c1ccccc1,-25.8% (inactive)
16,CCC(NC(=O)c1ccc2nc(Cc3ccc(OC)cc3)oc2c1)c1ccncc1 (centres undefined),34% (inactive)
17,CNC(=O)c1nnsc1S(=O)(=O)c1ccc(Cl)cc1,91.4% (active)
